Measured values taken from PubChem BioAssay (Tox21).
Records with an inconclusive call do not appear. Activity calls are given as the source filed them. Unless noted, calls follow the shape of the dose curve; as a rule, active = well fitted curve in the direction sought with a large enough effect in the repeat runs; inconclusive = weak or mixed curves; inactive = no such curve, though single readings can be large; an effect the other way counts as inactive or inconclusive.

Columns and labels:
[1] = qHTS assay for small molecule agonists of the p53 signaling pathway (AID 651631; calls by dose curve; also: nearly all actives have a fitted effect of over 15% in size)
Outline: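 Testing took place in human colorectal HCT-116 cells with stable p53RE-driven beta-lactamase. After 16 h of compound exposure at 37 °C, a FRET substrate was added and fluorescence recorded 2 h later.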

[2] = qHTS assay for small molecules that induce genotoxicity in human embryonic kidney cells expressing luciferase-tagged ATAD5 (AID 651632); also: nearly all actives have a fitted effect of over 15% in size
Outline: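 HEK293T cells carrying a luciferase reporter tagged to ATAD5 were exposed to compound or DMSO vehicle for 16 hr at 37C, 5% CO2. Amplite was added, and after 30 min at room temperature luciferase activity was read as a marker of ATAD5 induction.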

[3] = qHTS assay for small molecule agonists of the p53 signaling pathway - cell viability (AID 651633; calls by dose curve; also: series mostly up to about 83 µM; nearly all actives have a fitted effect of over 30% in size)
Outline: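 p53RE-bla cells, seeded at 4,000 per well and rested 5 h at 37 C/5% CO2, received compounds in DMSO for 16 h at 37 C. CellTiter-Glo was then added, and luminescence was read after 30 min at room temperature to gauge cytotoxicity.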

[4] = qHTS assay for small molecules that induce genotoxicity in human embryonic kidney cells expressing luciferase-tagged ATAD5 - cell viability (AID 651634; calls by dose curve; also: nearly all actives have a fitted effect of over 25% in size)
Outline: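 HEK293T cells expressing luciferase-tagged ATAD5 were exposed to compound or DMSO for 15.5 hr at 37C, 5% CO2. Viability was then read as live-cell protease activity by CellTiter-Fluor fluorescence after 30 min at 37C.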

[5] = qHTS assay for small molecule disruptors of the mitochondrial membrane potential - cell viability (AID 720634; calls by dose curve;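 also: human HepG2 liver cancer cells; series mostly up to about 83 µM; nearly all actives have a fitted effect of over 20% in size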)
Outline: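 HepG2 cells seeded overnight at 37 C, then exposed to compound or DMSO for 1 hr at 37 C, 5% CO2. m-MPI dye added, then CellTiter-Glo for 30 min at room temperature; viability read as ATP luminescence.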

[6] = qHTS assay to test for compound auto fluorescence at 590 nm (red) in HepG2 cells (AID 720674)
Outline: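 Intrinsic compound fluorescence in the red window (Ex/Em 540/590 nm) is measured in attached HepG2 cells exposed for 1 hr, DMSO vehicle as baseline, benchmarked to Rose Bengal sodium.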

[7] = qHTS assay to test for compound auto fluorescence at 590 nm (red) in HEK293 cells (AID 720679)
Outline: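 HEK293 cells (2,000/well, medium with 10% dialyzed FBS) attached for 4-5 hr at 37C, received 23 nL compound and were incubated overnight at 37C, 5% CO2. Red fluorescence was then read at 540/590nm Ex/Em, referenced to Rose Bengal sodium.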

[8] = qHTS assay to test for compound auto fluorescence at 535 nm (green) in HEK293 cells (AID 720680)
[9] = qHTS assay to test for compound auto fluorescence at 460 nm (blue) in HEK293 cell free culture (AID 720681)
Outline: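 Test compounds were pinned into cell-free culture medium (DMEM with 10% FBS) and fluorescence was read directly at Ex/Em 405/460 nm. Signals were expressed as fluorescence equivalents of triamterene, with DMSO vehicle as control.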

[10] = qHTS assay to test for compound auto fluorescence at 535 nm (green) in HEK293 cell free culture (AID 720682)
Outline: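 DMEM + 10% FBS, cell-free; cpd or DMSO pinned in; Ex485/Em535 read; output as fluorescein-equivalent signal.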

[11] = qHTS assay to test for compound auto fluorescence at 590 nm (red) in HEK293 cell free culture (AID 720683)
Outline: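 Tox21 10K library compounds were pinned into cell-free DMEM with 10% FBS and fluorescence was read at excitation 540 nm. Activity is expressed as Rose Bengal sodium equivalency.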

[12] = qHTS assay to test for compound auto fluorescence at 590 nm (red) in HepG2 cell free culture (AID 720684)
Outline: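 Red fluorescence (540 nm excitation, 590 nm emission) was measured after compound transfer into cell-free MEM supplemented with 10% FBS. Values are equivalencies against Rose Bengal sodium.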

[13] = qHTS assay to test for compound auto fluorescence at 460 nm (blue) in HepG2 cell free culture (AID 720685)
Outline: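 Compound (23 nL) or DMSO pinned into cell-free MEM with 10% FBS; blue fluorescence read at 405/460 nm excitation/emission, expressed as auto-fluorescence equivalency to triamterene.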

[14] = qHTS assay to test for compound auto fluorescence at 460 nm (blue) in HepG2 cells (AID 720687)
Outline: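 Cells (2,000/well in MEM with 10% FBS) attached overnight at 37 C, then were exposed to compound or DMSO for 1 hr at 37 C, 5% CO2. Fluorescence read at Ex/Em 405/460 nm, expressed as triamterene-equivalent signal.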

[15] = qHTS assay to test for compound auto fluorescence at 535 nm (green) in HepG2 cells (AID 720675)
[16] = qHTS assay to test for compound auto fluorescence at 535 nm (green) in HepG2 cell free culture (AID 720686)
[17] = target: Glucocorticoid receptor (Homo sapiens) (UniProt P04150); assay: qHTS assay to identify small molecule agonists of the glucocorticoid receptor (GR) signaling pathway (AID 720691; active = well fitted activation curve with a large enough effect in the signal ratio in the repeat runs, not every such curve was filed as active; the % refers to the signal ratio)
Sequence of Glucocorticoid receptor (Homo sapiens) (P04150 whole entry, looked up): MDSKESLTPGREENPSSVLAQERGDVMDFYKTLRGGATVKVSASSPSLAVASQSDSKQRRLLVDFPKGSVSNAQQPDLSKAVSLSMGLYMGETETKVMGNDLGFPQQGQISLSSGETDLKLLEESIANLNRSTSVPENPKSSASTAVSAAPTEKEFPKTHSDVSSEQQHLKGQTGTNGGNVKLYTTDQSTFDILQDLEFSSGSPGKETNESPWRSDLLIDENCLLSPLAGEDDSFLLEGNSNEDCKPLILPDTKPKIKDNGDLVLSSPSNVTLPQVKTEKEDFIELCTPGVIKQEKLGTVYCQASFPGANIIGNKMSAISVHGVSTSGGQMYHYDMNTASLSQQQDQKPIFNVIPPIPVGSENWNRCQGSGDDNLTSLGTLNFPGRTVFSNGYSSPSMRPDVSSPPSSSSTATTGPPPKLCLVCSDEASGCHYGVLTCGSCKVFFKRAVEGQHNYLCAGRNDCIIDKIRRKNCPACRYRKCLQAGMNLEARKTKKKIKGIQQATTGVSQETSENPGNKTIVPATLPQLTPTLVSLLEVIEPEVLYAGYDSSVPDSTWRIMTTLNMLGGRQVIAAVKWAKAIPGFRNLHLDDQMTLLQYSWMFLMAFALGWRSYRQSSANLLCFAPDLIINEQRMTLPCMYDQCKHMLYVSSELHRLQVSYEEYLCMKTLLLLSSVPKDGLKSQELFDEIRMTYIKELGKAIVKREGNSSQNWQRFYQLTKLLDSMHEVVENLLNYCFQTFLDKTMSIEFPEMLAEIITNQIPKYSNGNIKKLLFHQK
Outline: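 GR-bla HeLa cells (beta-lactamase reporter under glucocorticoid response element) were plated 4 h at 37 C/5% CO2, given compounds in DMSO, and incubated 18 h at 37 C. LiveBLAzer B/G FRET substrate was added for 2 h at room temperature, then fluorescence intensity read.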

[18] = target: Glucocorticoid receptor (Homo sapiens) (UniProt P04150); assay: qHTS assay to identify small molecule antagonists of the glucocorticoid receptor (GR) signaling pathway (AID 720692; active = well fitted inhibition curve with a large enough effect in the signal ratio in the repeat runs, not every such curve was filed as active; the % refers to the signal ratio)
Outline: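 GR-bla HeLa cells (beta-lactamase reporter under glucocorticoid response element) were pre-plated 4 h at 37 C, treated with compounds plus 5 nM dexamethasone (final) for 18 h, then read by LiveBLAzer B/G FRET fluorescence after 2 h.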

[19] = qHTS assay for small molecule disruptors of the mitochondrial membrane potential (AID 720635)
Outline: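 HepG2 cells (2,000/well) attached overnight at 37C, then took compound for 1 hr at 37C, 5% CO2. Mito-MPS dye was added for 30 min; fluorescence was read at 490/535 nm (monomers) and 540/590 nm (aggregates).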

[20] = qHTS assay to test for compound auto fluorescence at 460 nm (blue) in HEK293 cells (AID 720678)
Outline: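 HEK293 cells (2,000 per well, medium with 10% dialyzed FBS) attached for 4-5 hr at 37C, then received compound and stood overnight at 37C, 5% CO2. Blue fluorescence was read at Ex/Em 405/460 nm and expressed relative to triamterene.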

Measured: Potency

CCOC(=O)COc1ccc2c(C)c(CCN(CC)CC)c(=O)oc2c1Cl
not listed: [15] | [16] | [17] | [18] | [19] | [20]
inactive: all other assays above

CCC(C)SSC(C)CC (configuration not stated)
not listed: [19] | [20]
inactive: all other assays above

CC(=O)c1c(C)cc(C(C)(C)C)cc1C
not listed: [5] | [8] | [9] | [16] | [17] | [18]
inactive: all other assays above

CN(C)CCC[C@@]1(c2ccc(F)cc2)OCc2cc(C#N)ccc21
not listed: [5] | [19]
inactive: all other assays above

Clc1cc(Cl)c(Cl)c(Cl)c1Cl
not listed: [5] | [16] | [19]
inactive: all other assays above

COC(=O)c1ccccc1Cl
not listed: [8] | [17] | [19]
inactive: all other assays above

Nc1cc(S(=O)(=O)O)ccc1O
not listed: [5] | [15]
inactive: all other assays above

C/C=C/C(=O)CCCC
not listed: [5] | [8] | [17] | [18]
inactive: all other assays above
